Assay outcomes (PubChem)
Sampled rows, rich in hits. Any-hit rate of the full collection: about 10%.
PNC assembly inh: perinucleolar compartment assembly inhibition; PC3M PTB-GFP, PNC prevalence imaging, 16 h; hits give low values; activity change (PNC), negative = inhibition, % at 10 µM; 3.1% of 140,000 active; AID 2417;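 active = readout at or below -70, meaning at least 70% loss of cells showing the perinucleolar compartment, a nuclear body marking cancer cells; inconclusive = readout between -30 and a set limit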;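 also: plate controls were DMSO wells for no effect and camptothecin positive control wells for full effect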
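Read-out is percentage of cells bearing a perinucleolar compartment, from automated 20x imaging of fixed, Hoechst-stained PC3M PTB-GFP cells. Cells were seeded 4 h, then exposed 16 h to compound (23 nl of library stock) in duplicate plates.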
ALOX12 inhib: 12-hLO (ALOX12) enzyme inhibition; purified 12-hLO, xylenol orange hydroperoxide absorbance; Potency, µM (highest dose often 57.1 µM), for inactives: at the top dose activity change, negative = inhibition, usual class: inhibitors; AID 1452; P18054; 0.12% of 150,000 active; also: potency is read from the fitted curve at half-maximal effect; nearly all actives have a fitted effect of over 55% in size
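Xylenol orange chromogenic assay: hydroperoxide from 12hLO oxidises Fe(II), giving red-shifted Fe(III)-XO absorbance. Conditions: 150 nM enzyme, 40 uM arachidonic acid, 25 mM Hepes pH 7.0, 0.01% Triton X-100, 30 min, room temperature.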
ALDH1A1 block: ALDH1A1 (human) enzyme inhibition | P00352 | Potency, µM (doses to about 75.3 µM), for inactives: at the highest dose activity, negative = inhibition, actives largely listed as inhibitors | Purified ALDH1A1, NADH fluorescence, propionaldehyde substrate | 7.3% of 220,000 active; active = well fitted inhibition curve with a large enough effect, not every such curve was filed as active; inconclusive = small, poorly fitted or top-dose-only effect, or another doubt; inactive = no such curve, though single readings can be large or run the other way;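 also: potency is read from the fitted curve at half-maximal effect; plate controls were no enzyme wells and a reference inhibitor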
GLA spleen mod: inhibits or activates alpha-galactosidase in human spleen homogenate; P06280; human spleen homogenate, 4MU-alpha-Gal fluorescence, 40 min; Potency, µM (titrated, usually from 80 µM), for inactives: at the top dose activity change, negative = inhibition, usual class: inhibitors; 0.008% of 240,000 active; AID 2107;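 also: potency is read from the fitted curve at half-maximal effect; 0% = enzyme with vehicle and -100% = no enzyme basal signal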
Target sequence (P06280 32-429 limits assumed): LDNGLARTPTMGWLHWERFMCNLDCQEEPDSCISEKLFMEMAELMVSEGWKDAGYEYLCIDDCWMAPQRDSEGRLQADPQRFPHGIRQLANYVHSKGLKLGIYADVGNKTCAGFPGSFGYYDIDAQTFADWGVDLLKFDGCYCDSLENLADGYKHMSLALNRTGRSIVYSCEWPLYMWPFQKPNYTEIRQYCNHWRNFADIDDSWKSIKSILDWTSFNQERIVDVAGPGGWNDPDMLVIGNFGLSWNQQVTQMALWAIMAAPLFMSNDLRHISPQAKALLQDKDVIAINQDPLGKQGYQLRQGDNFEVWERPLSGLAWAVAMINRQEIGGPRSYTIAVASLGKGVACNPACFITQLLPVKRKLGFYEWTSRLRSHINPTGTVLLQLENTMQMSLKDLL
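Fluorogenic readout (Ex 365/Em 440 nm) of 4-methylumbelliferone released from 1 mM 4-MU-alpha-galactoside by spleen homogenate, 40 min at 37C, pH 5.0. Data normalized to no-enzyme and enzyme controls; Hill-equation AC50 from compound titrations.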
HPGD block: inhibitors of human 15-hydroxyprostaglandin dehydrogenase (HPGD); P15428; purified HPGD, NADH fluorescence kinetic, PGE2 substrate; Potency, µM, without a hit: top-dose activity change, negative = inhibition, most hits filed as inhibitors; 4.3% of 150,000 active; active = well fitted inhibition curve with a large enough effect, not every such curve was filed as active; inconclusive = small, poorly fitted or top-dose-only effect, or another doubt; inactive = no such curve, though single readings can be large or run the other way; also: potency is read from the fitted curve at half-maximal effect
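20 nM HPGD preincubated 15 min at room temperature with compound in 50 mM Tris-HCl pH 8, 0.01% Tween 20. Started with 1 mM NAD+ and 30 uM prostaglandin E2; NADH fluorescence (360/450 nm) read 5 times over 30-s intervals, last minus first.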
GLA inh pH 4.5: blocks human alpha-galactosidase A at pH 4.5. P06280. purified enzyme, 4-MU-alpha-Gal fluorescence, pH 4.5. activity change, negative = inhibition, % at 105 µM. 230,000 tested, under 10 active. AID 1467;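 also: 0% = full activity with enzyme and -100% = basal without enzyme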
Starred values were filed as active, the others as inactive; [ ] = dose if it differs, or a comment. Unless noted, calls follow the shape of the dose curve; as a rule, active = well fitted curve in the direction sought with a large enough effect; inconclusive = small, poorly fitted or top-dose-only effect, or another doubt; inactive = no such curve, though single readings can be large; an effect the other way counts as inactive or inconclusive. Unless noted, % is scaled to controls: 0 for no effect and ±100 for the full control effect.

For COc1ccc(C2=NC(CO)(CO)CO2)cc1 the results were ALDH1A1 block 12%, GLA spleen mod 6% and GLA inh pH 4.5 6.
Screening O=C(O)c1cc(Cl)cc(Cc2cc(Cl)cc(C(=O)O)c2O)c1O returned ALOX12 inhib -1%[11.4 µM], ALDH1A1 block inconclusive and HPGD block inconclusive.
COc1ccc(CC(NC(C)=O)C(=O)NC2CCN(c3ncccc3[N+](=O)[O-])CC2)cc1 (centres undefined) was read as ALDH1A1 block 6.3µM*, GLA spleen mod 9% and GLA inh pH 4.5 -9.
For c1ccc2sc(Sc3ncnc4sccc34)nc2c1 the results were PNC assembly inh inconclusive, ALOX12 inhib 1%, ALDH1A1 block -5%, GLA spleen mod -3%, HPGD block inconclusive and GLA inh pH 4.5 -8.
`CC(=O)NC(NC(C)=O)c1ccc(N(C)C)cc1` gave PNC assembly inh 27, ALOX12 inhib 15%, ALDH1A1 block 2.2µM*, GLA spleen mod -14%, HPGD block -7% and GLA inh pH 4.5 -14.
For CCc1c(-c2n[nH]c(=S)n2Cc2ccccc2)csc1C the results were PNC assembly inh inconclusive, ALOX12 inhib inconclusive, ALDH1A1 block 10µM*, GLA spleen mod 4%, HPGD block 16µM* and GLA inh pH 4.5 -3.
Screening O=S1(=O)C2CC3C=CC2(CN1Cc1ccccc1)O3 (centres undefined) returned GLA spleen mod -1%.
Screening Cc1ccc(P(=Nc2ccccc2)(N2CCOCC2)N2CCOCC2)o1 returned PNC assembly inh -92*, ALOX12 inhib 4%, ALDH1A1 block 4%, GLA spleen mod -12%, HPGD block 0% and GLA inh pH 4.5 6.
`COc1ccc(OC)c(NS(=O)(=O)c2ccc3c(c2)n(C)c(=O)n3C)c1` gave PNC assembly inh 3, ALOX12 inhib -6%, ALDH1A1 block -10%, GLA spleen mod 21%, HPGD block 1% and GLA inh pH 4.5 -9.
O=C1c2ccccc2C(=O)N1CCCCSc1nc2ccccc2o1 was read as PNC assembly inh 0, ALOX12 inhib -3%, ALDH1A1 block inconclusive, GLA spleen mod -6%, HPGD block 25µM* and GLA inh pH 4.5 -3.
Screening COc1ccc(-c2cccc(-c3cc(=O)oc4ccc(C(C)(C)C)cc34)c2)cc1 returned ALOX12 inhib 1%[0.00818 µM], ALDH1A1 block -7%, GLA spleen mod 8%[119 µM], HPGD block -9% and GLA inh pH 4.5 -4.
Screening CSc1nc2c(c(=O)[nH]1)C(c1ccc(Cl)cc1)CC(=O)N2 (centres undefined) returned ALDH1A1 block 9%, GLA spleen mod 6% and GLA inh pH 4.5 -11.
`S=c1[nH]c(-c2ccc(Cl)cc2)cs1` gave ALDH1A1 block 3.2µM*, GLA spleen mod -1% and GLA inh pH 4.5 -8.
Screening COc1ccc(NC(=O)c2ccccc2NS(C)(=O)=O)cc1OC returned PNC assembly inh inconclusive, ALOX12 inhib -3%, ALDH1A1 block 19%, GLA spleen mod 2%, HPGD block -16% and GLA inh pH 4.5 2.
Cc1ncc(COP(=O)(O)O)c(C)c1O was read as ALOX12 inhib -3%[11.4 µM], ALDH1A1 block 3%[13.5 µM] and HPGD block 1%.
Cc1nc2ccc(NC(=O)c3cc([N+](=O)[O-])cc([N+](=O)[O-])c3Cl)cc2s1 was read as PNC assembly inh -2, ALOX12 inhib -1%, ALDH1A1 block inconclusive, GLA spleen mod -4%, HPGD block 7.1µM* and GLA inh pH 4.5 0.
Cc1cc(C)n(-c2nc3c(c(=O)[nH]c(=O)n3C)n2CC(O)c2ccccc2)n1 (centres undefined) was read as PNC assembly inh inconclusive, ALOX12 inhib -3%, ALDH1A1 block inconclusive, GLA spleen mod 2%, HPGD block -21% and GLA inh pH 4.5 -1.
`Clc1cccc(C=NC=Nc2cccc(Cl)c2)c1` gave ALOX12 inhib 1%, ALDH1A1 block 9%, GLA spleen mod -2%, HPGD block -2% and GLA inh pH 4.5 6.
